BCR signal inh = inhibitors of chronic active B-cell receptor signaling; Potency, µM (series often up to 46.1 µM), for inactives: at the top dose activity change, negative = inhibition, usual class: inhibitors; AID 493014; ABC-DLBCL IkBa-CBG/CBR reporter, luminescence ratio, 4 h; actives 0.05% (n = 340,000); active = well fitted inhibition curve with a large enough effect in the signal ratio, with a control signal flat, not every such curve was filed as active; inconclusive = small, poorly fitted or top-dose-only effect, or effect the other way, or a change in a side signal; the % refers to the signal ratio;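 note: potency is the fitted concentration of half-maximal effect; plate controls were basal doxycycline-induced cells for no effect and cells given 10 µM MG132 for full effect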
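TMD8 human ABC-DLBCL cells with doxycycline-inducible IκBα–green luciferase fusion and unfused red luciferase, in 0.5% FBS medium; compounds up to 46 uM, 4 h at 37C. Green/red luminescence ratio, filter-overlap corrected, fitted to concentration-response curves.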
D1 agonist = agonists of human D1 dopamine receptor. actives 1% (n = 360,000). activation, % at 2 µM. HEK293 T-REx D1 cells, calcium flux, agonist mode. P21728; in the data active = activation above about 30%; note: 0% is about no effect
Target sequence (P21728 whole entry, looked up): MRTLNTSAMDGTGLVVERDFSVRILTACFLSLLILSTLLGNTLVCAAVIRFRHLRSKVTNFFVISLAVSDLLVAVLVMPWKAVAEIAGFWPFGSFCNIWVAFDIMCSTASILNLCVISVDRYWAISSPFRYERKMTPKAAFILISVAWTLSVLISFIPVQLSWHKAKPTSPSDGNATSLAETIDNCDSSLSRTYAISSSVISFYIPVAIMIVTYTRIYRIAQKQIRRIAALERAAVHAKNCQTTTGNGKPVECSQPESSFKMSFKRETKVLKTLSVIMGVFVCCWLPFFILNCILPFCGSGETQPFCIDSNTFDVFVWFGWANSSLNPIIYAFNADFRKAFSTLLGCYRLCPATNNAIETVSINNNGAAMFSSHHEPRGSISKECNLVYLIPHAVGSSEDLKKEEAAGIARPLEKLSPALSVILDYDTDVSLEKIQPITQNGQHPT
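Inducible HEK293 T-REx D1 cells, force-coupled to calcium signalling, were plated at 4000 cells/well with tetracycline and held overnight at 30 C. After no-wash calcium dye loading, compound-evoked calcium rise over 180 s flagged agonists.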
DRD3 agonist = activates the human D3 dopamine receptor; D3R DiscoveRx beta-arrestin cells, luminescence, 90 min; actives 0.58% (n = 410,000); max activation, %; AID 652048; P35462; in the data active = max activation above about 30%; note: 0% is about no effect
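Agonist-mode cell screen: cells plated at 1500/well and incubated overnight at 37 °C, then exposed to library compounds for 90 min at 37 °C. Detection reagent was added for 30–60 min at room temperature, and luminescence was read.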
D1 antagonist = antagonists of human D1 dopamine receptor; HEK293 TREx D1 cells, calcium flux, dopamine EC80; active compounds read low; activity change, negative = inhibition, % at 10 µM; actives 3.2% (n = 360,000); in the data active = activity change below about -30%; note: % is set by controls: 0 for no effect and ±100 for the full control effect
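Calcium flux readout: force-coupled, inducible Hek293 Trex D1 line, cells induced overnight at 30 C with tetracycline, dye-loaded 30–90 min at RT. Antagonism scored against EC80 dopamine challenge given 180 s after compound.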
D3 antag = blocks the human D3 dopamine receptor. max response, negative = inhibition, %. D3R cells, DiscoveRx beta-arrestin luminescence, antagonist mode; active compounds read low. AID 652054. actives 2.5% (n = 360,000). P35462; in the data active = max response below about -50%; inconclusive = no clear call, values can overlap the other calls; note: % is set by controls: 0 for no effect and ±100 for the full control effect
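Cells expressing the human receptor were seeded at 1500 cells/well, incubated overnight at 37 degrees C in 5% CO2, then exposed to library compounds with dopamine controls for 90 minutes at 37 degrees C before luminescent detection.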
D1 PAM = human D1 dopamine receptor positive modulation | P21728 | HEK293 TREx D1 cells, calcium flux, dopamine EC20 potentiation | potentiation, % at 10 µM | actives 0.036% (n = 360,000); in the data active = potentiation above about 30%; note: 0% is about no effect
* marks the source's active call; other numbers are inactive results; ! = not confirmed by another sample. Most compounds without a hit are left out; they make up all but 6% or so of the library.

For Cc1nc2ncnn2c(C)c1CCC(=O)O the results were BCR signal inh -2.6%, D1 agonist 0.6, DRD3 agonist 2.8, D1 antagonist -37.5*, D3 antag 6.6 and D1 PAM -2.2.
Screening O=C1CC(c2ccco2)CC2=C1C(c1ccc(O)cc1)n1nc(C(F)(F)F)nc1N2 (configuration not stated) returned D1 agonist 1.7, D1 antagonist -9.2 and D1 PAM -1.1.
Screening COc1cccc(-c2nnn(CCC(=O)O)n2)c1 returned BCR signal inh inconclusive, D1 agonist 0.5, DRD3 agonist -10.2, D1 antagonist -39.9*, D3 antag 3.3 and D1 PAM -10.2.
`CCOc1ccc(NC(=O)c2cc3c(-c4ccccc4F)nn(C)c3s2)cc1` gave D1 agonist 6.3, DRD3 agonist 5.2, D1 antagonist 19.8 and D1 PAM -1.4.
Screening CCSc1nc2ccccc2n1C(=O)/C=C/c1ccc(OC)c(OC)c1 returned BCR signal inh -27.9%, D1 agonist 2.4, DRD3 agonist -1.2, D1 antagonist 14.1, D3 antag -51.2* and D1 PAM 4.3.
`CCc1ccc(C(=O)Cn2ncc(Cl)c(Cl)c2=O)cc1` gave BCR signal inh inconclusive, D1 agonist 0.1, DRD3 agonist -15.2, D1 antagonist -30.7*, D3 antag -7.9 and D1 PAM -2.9.
`C#CC(c1ccccc1)(c1ccccc1)n1ccnc1` gave DRD3 agonist 8.5 and D3 antag 8.2.
Cc1cc2c(n1-c1ccc(C(=O)NCc3ccccc3Cl)cc1)CCCC2 was read as D1 agonist 0.1, DRD3 agonist -11.8, D1 antagonist -10.9 and D1 PAM 1.7.
`Cc1ccc(-n2nc(C)c3c(C(=O)Nc4ccc(Br)c(C)c4)cc(C)nc32)cc1` gave D1 agonist 5.0, DRD3 agonist 8.9, D1 antagonist -15.0 and D1 PAM -6.5.
Screening Cc1cccc(NC(=O)CS(=O)(=O)c2nc(-c3ccccc3)cn2-c2cccc(Cl)c2)c1C returned D1 agonist 5.0, DRD3 agonist -17.3, D1 antagonist -0.5 and D1 PAM -0.1.
Screening O=[N+]([O-])c1ccc(-c2nc(Cl)c3c(n2)CCCC3)o1 returned DRD3 agonist 7.8 and D3 antag -7.6.
Screening Oc1ccc2ccccc2c1CN1CCOCC1 returned BCR signal inh 24.5%, D1 agonist 5.3, DRD3 agonist -6.6, D1 antagonist -4.2, D3 antag -10.4 and D1 PAM 0.0.
For CCCCc1nc(Cl)c(CO)n1Cc1ccc(-c2ccccc2-c2nn[nH]n2)cc1 the results were BCR signal inh 26.3%, D1 agonist 3.7, DRD3 agonist 5.9, D1 antagonist -22.0, D3 antag 22.6 and D1 PAM -2.4.
CCOC(=O)CN(C(=O)CSc1nnc(C)n1-c1ccccc1)c1cccc([N+](=O)[O-])c1 was read as BCR signal inh inconclusive, D1 agonist 0.8, DRD3 agonist 1.8, D1 antagonist -4.6, D3 antag 10.3 and D1 PAM -2.6.
`CCOC(=O)[C@]12CCCC=C1N(Cc1ccco1)C(=O)[C@H](CC(=O)N1CCCCC1)C2` gave DRD3 agonist -3.1 and D3 antag -8.0.
`COc1ccc(NC(=O)Nc2ccc3c(c2)N(C)C(=O)CS3)cc1Cl` gave BCR signal inh 0.9%, D1 agonist 12.6, DRD3 agonist 3.8, D1 antagonist -32.8*, D3 antag 2.5 and D1 PAM -6.8.
For COc1ccc(NC(=O)COc2ccccc2)cc1NC(=O)c1ccco1 the results were BCR signal inh inconclusive, D1 agonist 1.0, DRD3 agonist 2.7, D1 antagonist -36.7*, D3 antag 10.6 and D1 PAM -5.5.
Screening COc1ccc(C(=O)N2CCCCC2c2cc(C(=O)NCc3cccnc3)no2)cc1 (configuration not stated) returned DRD3 agonist 6.3 and D3 antag -14.4.
O=C(Cc1ccccc1)Nc1ccc(NC(=O)c2cccs2)cc1 was read as BCR signal inh 0.7%, D1 agonist 1.4, DRD3 agonist -1.8, D1 antagonist -30.3*, D3 antag -6.2 and D1 PAM -3.8.
Screening COc1ccc(NS(=O)(=O)c2cc3c(cc2C)NC(=O)CO3)c(OC)c1 returned BCR signal inh -4.6%, D1 agonist 5.3, DRD3 agonist -2.6, D1 antagonist -57.8*!, D3 antag 8.2 and D1 PAM -9.7.
Screening CC(CNC(=O)CCC(=O)N1CCOc2ccc(Cl)cc21)c1ccccc1 (configuration not stated) returned BCR signal inh inconclusive, D1 agonist 4.1, DRD3 agonist -15.3, D1 antagonist 6.9, D3 antag -50.1* and D1 PAM -2.7.
Screening CC1=C(c2ccc(C)c(C)c2)S(=O)(=O)N=C1N1CCC(C(=O)NCc2ccccc2C)CC1 returned D1 agonist 2.3, DRD3 agonist 6.0, D1 antagonist -29.9 and D1 PAM -7.2.
COc1ccc(NC(=O)c2cc(-c3cc(F)ccc3OC(C)C)n[nH]2)c(OC)c1 was read as DRD3 agonist 1.3 and D3 antag 42.5.
Screening Cc1cc(C)c(C#N)c(SCC(=O)Nc2ccc(S(=O)(=O)Nc3onc(C)c3C)cc2)n1 returned BCR signal inh 6.3%, D1 agonist 1.1, DRD3 agonist 4.0, D1 antagonist 10.9, D3 antag -54.2* and D1 PAM -0.4.
O=C(c1ccccc1)c1cn[nH]c1-c1ccccc1O was read as BCR signal inh -5.3%, D1 agonist 3.8, DRD3 agonist -1.0, D1 antagonist 2.6, D3 antag -0.6 and D1 PAM 1.4.
COc1ccc(C(=O)ON=C2CCN(c3ccc([N+](=O)[O-])cc3)CC2)cc1 was read as BCR signal inh -7.8%, D1 agonist 14.9, DRD3 agonist 10.5, D1 antagonist -1.6, D3 antag 10.0 and D1 PAM 7.6.
`COc1ccc(C(=O)N2CCCCC2CCN2CCCCC2)cc1` (configuration not stated) gave D1 agonist 3.3, DRD3 agonist -3.3, D1 antagonist 32.3 and D1 PAM -1.6.
`Cc1ccc(OCCCSc2nc(-c3ccc(C(C)(C)C)cc3)nc3cc(=O)[nH]n23)cc1C` gave D1 agonist -0.3, DRD3 agonist 33.4*, D1 antagonist -19.2 and D1 PAM 0.9.

High-throughput results deposited in PubChem BioAssay by National Center for Advancing Translational Sciences (NCATS).
